Records with an inconclusive call do not appear. Entries that show only a call come without a potency. Active and inactive are the calls of the source. Unless noted, the call rests on the fitted dose curve; in most records, active means well fitted curve in the direction sought with a large enough effect in the repeat runs; inconclusive means weak or mixed curves; inactive means no such curve, though single readings can be large; an effect the other way counts as inactive or inconclusive.
What was measured:
[1] = qHTS assay to identify small molecule agonists of the androgen receptor (AR) signaling pathway in the presence of an antagonist - cell viability counter screen (AID 1259379);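 further: MDA-kb2 human breast cancer cells carrying an MMTV luciferase reporter; series mostly up to about 92 µM; nearly all actives have a fitted effect of over 25% in size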
How it was run: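 MDA-kb2 viability measured by CellTiter-Fluor fluorescence in the same wells as the luciferase signal; nilutamide 3.0uM final; 15-point compound titration; 16 hr at 37C.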

[2] = qHTS assay to identify small molecule agonists of the estrogen receptor beta (ER-beta) signaling pathway - cell viability counter screen (AID 1259380); further: nearly all actives have a fitted effect of over 30% in size; further: potency means the concentration at half of the fitted maximal effect
How it was run: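 Measured: luminescence from CellTiter-Glo after 30 min at room temperature, added to wells already read for the LiveBLAzer FRET reporter (2 hr substrate); ER-beta-UAS-bla HEK293T cells had 16 hr compound treatment at 37C, 5% CO2.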

[3] = qHTS assay to identify small molecule antagonists of the estrogen receptor beta (ER-beta) signaling pathway - cell viability counter screen (AID 1259382);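 further: HEK293T cells carrying ER-beta-UAS-bla reporter stimulated with estradiol; series mostly up to about 92 µM; nearly all actives have a fitted effect of over 55% in size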
How it was run: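 Readout: luminescence, CellTiter-Glo, same wells as bla assay. System: ER-beta-UAS-bla GripTite HEK293T, 2% charcoal-stripped FBS. Exposure: compounds plus 1nM 17-beta-estradiol, 16 hr, 37C.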

[4] = qHTS assay to identify small molecule agonists of the estrogen receptor alpha (ER-alpha) signaling pathway in the presence of an antagonist - cell viability counter screen (AID 1259386);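 further: cells exposed to compounds for 22 h at 37 °C before the viability read; nearly all actives have a fitted effect of over 30% in size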; further: potency means the concentration at half of the fitted maximal effect
How it was run: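 The test measures whether compounds kill ER-alpha reporter cells (VM7Luc4E2) under antagonist co-treatment (ICI-182,780, 10.0nM). Fluorescence from CellTiter-Fluor is read after a 22hr exposure.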

[5] = biological target: Progesterone receptor (Homo sapiens) (UniProt P06401); experiment: qHTS assay to identify small molecule agonists of the progesterone receptor (PR) signaling pathway (AID 1346784; calls by dose curve; further: nearly all actives have a fitted effect of over 30% in size; further: potency means the concentration at half of the fitted maximal effect)
Progesterone receptor (Homo sapiens), sequence (P06401 whole entry, looked up): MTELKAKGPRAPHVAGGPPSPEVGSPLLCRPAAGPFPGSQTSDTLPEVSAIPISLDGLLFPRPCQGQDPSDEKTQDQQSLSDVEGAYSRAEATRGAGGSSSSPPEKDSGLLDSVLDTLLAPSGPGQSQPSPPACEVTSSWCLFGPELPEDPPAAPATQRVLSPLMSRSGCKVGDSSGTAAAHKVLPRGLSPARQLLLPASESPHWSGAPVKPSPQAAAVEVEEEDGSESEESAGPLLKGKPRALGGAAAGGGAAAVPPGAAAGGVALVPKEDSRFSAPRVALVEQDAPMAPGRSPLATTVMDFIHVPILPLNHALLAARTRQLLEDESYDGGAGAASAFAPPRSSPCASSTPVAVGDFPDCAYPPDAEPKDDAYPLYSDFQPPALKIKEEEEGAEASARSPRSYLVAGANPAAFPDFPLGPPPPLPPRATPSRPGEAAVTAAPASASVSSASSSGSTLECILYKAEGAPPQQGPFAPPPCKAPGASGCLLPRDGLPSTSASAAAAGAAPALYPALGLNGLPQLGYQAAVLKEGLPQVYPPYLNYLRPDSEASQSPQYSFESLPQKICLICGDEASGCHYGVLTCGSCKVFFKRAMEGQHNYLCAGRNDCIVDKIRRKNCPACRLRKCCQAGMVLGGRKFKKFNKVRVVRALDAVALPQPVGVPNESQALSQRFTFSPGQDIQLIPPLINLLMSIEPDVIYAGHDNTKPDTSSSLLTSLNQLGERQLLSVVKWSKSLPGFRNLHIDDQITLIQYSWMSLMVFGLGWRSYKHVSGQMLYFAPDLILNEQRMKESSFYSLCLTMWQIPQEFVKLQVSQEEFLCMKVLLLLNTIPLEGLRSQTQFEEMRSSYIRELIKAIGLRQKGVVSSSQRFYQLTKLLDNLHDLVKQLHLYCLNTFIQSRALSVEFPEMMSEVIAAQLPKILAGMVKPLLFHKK
How it was run: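 Reporter assay, GripTite PR-UAS-bla HEK 293T cells: 16 hr exposure to DMSO-dissolved compounds at 37C, 5% CO2, in steroid-depleted (2% charcoal-stripped FBS) medium; beta-lactamase measured by FRET fluorescence.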

[6] = biological target: Progesterone receptor (Homo sapiens) (UniProt P06401); experiment: qHTS assay to identify small molecule antagonists of the progesterone receptor (PR) signaling pathway (AID 1346795; active means well fitted inhibition curve with a large enough effect in the signal ratio in the repeat runs, not every such curve was filed as active; the % refers to the signal ratio; further: potency means the concentration at half of the fitted maximal effect)
How it was run: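 Stimulus R5020 at 1 nM final; cells HEK293T PR-UAS-bla; medium with 2% charcoal-stripped FBS; compound exposure 16 hr at 37C, 5% CO2; detection by FRET beta-lactamase substrate, 2 hr, room temperature.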

[7] = qHTS assay to identify small molecule antagonists of the TGF-beta/Smad signaling pathway - cell viability counter screen (AID 1346824); further: nearly all actives have a fitted effect of over 50% in size
How it was run: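 SBE-bla HEK 293T cells were plated overnight at 37 C, then given compounds in DMSO plus TGF-beta1 (added as 0.25 ng/mL solution) for 5 hr. After the bla read, CellTiter-Glo was added to the same wells and luminescence read after 30 min at room temperature.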

[8] = qHTS assay to identify small molecule agonists of the TGF-beta/Smad signaling pathway - cell viability counter screen (AID 1346829); further: top concentration of the series differs between compounds; nearly all actives have a fitted effect of over 45% in size
How it was run: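 Cytotoxicity counter screen: CellTiter-Glo luminescence (30 min, room temperature) measured in the SBE-bla HEK 293T reporter wells after 5 hr compound treatment at 37 C and the 2 hr substrate step.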

[9] = qHTS assay to identify small molecule agonists of the TGF-beta/Smad signaling pathway (AID 1346859; active means well fitted activation curve with a large enough effect in the signal ratio in the repeat runs, not every such curve was filed as active; the % refers to the signal ratio; further: series mostly up to about 77 µM)
How it was run: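 Screening used HEK 293T SBE-bla cells at 4,000/well. Test agents: 5 hr, 37 C. Detection: FRET substrate, 2 hr RT, then excitation 405 nm with emissions at 460 and 530 nm.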

[10] = biological target: Estrogen receptor beta (Homo sapiens) (UniProt Q92731); experiment: qHTS assay to identify small molecule agonists of the estrogen receptor beta (ER-beta) signaling pathway (AID 1259377; active means well fitted activation curve with a large enough effect in the signal ratio in the repeat runs, not every such curve was filed as active; the % refers to the signal ratio)
Estrogen receptor beta (Homo sapiens), sequence (Q92731 whole entry, looked up): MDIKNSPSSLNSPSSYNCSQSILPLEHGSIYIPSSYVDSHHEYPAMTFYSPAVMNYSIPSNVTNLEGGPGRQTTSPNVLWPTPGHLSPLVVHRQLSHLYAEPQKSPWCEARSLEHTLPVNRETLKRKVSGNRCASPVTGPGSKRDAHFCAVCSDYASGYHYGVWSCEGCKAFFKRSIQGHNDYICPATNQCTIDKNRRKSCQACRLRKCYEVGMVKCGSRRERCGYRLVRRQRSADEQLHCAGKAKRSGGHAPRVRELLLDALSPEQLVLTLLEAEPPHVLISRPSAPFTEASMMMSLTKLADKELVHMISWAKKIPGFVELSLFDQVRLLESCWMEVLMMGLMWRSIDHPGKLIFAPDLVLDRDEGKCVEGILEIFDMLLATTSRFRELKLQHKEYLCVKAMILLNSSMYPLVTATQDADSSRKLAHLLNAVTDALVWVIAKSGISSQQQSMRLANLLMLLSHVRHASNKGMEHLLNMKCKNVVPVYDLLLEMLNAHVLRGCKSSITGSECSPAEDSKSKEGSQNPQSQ
How it was run: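 Reporter cells (HEK293T, ER-beta-UAS-bla) receive compounds or DMSO after a 6 hr pre-incubation. They then incubate 16 hr at 37C/5% CO2, and fluorescence from LiveBLAzer B/G substrate is measured after 2 hours at room temperature.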

[11] = biological target: Estrogen receptor (Homo sapiens) (UniProt P03372); experiment: qHTS assay to identify small molecule agonists of the estrogen receptor alpha (ER-alpha) signaling pathway in the presence of an antagonist (AID 1259383; calls by dose curve; further: top concentration of the series differs between compounds; nearly all actives have a fitted effect of over 15% in size)
Estrogen receptor (Homo sapiens), sequence (P03372 whole entry, looked up): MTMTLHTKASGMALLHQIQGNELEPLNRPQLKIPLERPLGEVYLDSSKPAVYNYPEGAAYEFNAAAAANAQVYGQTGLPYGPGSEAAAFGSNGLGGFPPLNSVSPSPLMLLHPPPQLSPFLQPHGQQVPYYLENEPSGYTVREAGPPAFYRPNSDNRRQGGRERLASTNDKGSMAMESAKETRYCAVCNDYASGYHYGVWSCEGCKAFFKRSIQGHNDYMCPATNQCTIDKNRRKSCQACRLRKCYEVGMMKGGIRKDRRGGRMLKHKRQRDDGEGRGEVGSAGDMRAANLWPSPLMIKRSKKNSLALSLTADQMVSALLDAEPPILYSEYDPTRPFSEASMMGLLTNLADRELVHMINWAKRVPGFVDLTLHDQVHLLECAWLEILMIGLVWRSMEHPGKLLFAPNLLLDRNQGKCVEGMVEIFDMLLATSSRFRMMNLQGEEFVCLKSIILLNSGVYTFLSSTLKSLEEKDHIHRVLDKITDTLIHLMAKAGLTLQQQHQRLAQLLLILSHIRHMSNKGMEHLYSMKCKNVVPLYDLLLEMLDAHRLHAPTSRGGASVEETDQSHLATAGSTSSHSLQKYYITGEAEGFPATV
How it was run: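 Quantitative HTS confirmation: compounds titrated at 15 concentrations onto estrogen-deprived VM7Luc4E2 cells carrying a four-ERE luciferase construct, with ICI-182,780 present at 10.0nM final. Signal is luminescence after 22hr exposure.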

[12] = biological target: Thyrotropin receptor (Homo sapiens) (UniProt P16473); experiment: qHTS assay to identify small molecule antagonists of the thyroid stimulating hormone receptor (TSHR) signaling pathway (AID 1259385; calls by dose curve; further: nearly all actives have a fitted effect of over 20% in size)
Thyrotropin receptor (Homo sapiens), sequence (P16473 whole entry, looked up): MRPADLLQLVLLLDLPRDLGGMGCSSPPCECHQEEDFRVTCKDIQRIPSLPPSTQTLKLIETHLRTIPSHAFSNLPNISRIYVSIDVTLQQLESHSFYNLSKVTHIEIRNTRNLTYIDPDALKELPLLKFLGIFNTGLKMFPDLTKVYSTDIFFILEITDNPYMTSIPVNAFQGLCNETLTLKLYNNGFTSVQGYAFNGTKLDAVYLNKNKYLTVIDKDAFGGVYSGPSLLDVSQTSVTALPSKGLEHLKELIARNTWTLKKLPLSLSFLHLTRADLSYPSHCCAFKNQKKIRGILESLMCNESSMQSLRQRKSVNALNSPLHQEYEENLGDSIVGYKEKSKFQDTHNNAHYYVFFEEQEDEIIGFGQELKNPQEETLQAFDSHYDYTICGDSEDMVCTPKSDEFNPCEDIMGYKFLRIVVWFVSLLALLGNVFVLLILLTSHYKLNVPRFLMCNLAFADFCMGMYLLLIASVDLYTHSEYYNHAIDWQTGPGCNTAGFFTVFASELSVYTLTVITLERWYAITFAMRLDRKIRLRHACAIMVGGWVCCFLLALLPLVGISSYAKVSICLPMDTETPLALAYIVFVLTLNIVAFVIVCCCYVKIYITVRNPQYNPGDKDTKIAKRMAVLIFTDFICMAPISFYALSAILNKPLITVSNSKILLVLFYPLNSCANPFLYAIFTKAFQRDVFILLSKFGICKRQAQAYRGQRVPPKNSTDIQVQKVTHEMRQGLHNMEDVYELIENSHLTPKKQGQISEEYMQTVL
How it was run: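 TSHR-HEK293 cells were plated and held 18 h at 37C/5% CO2, then given compound plus Ro20-1724 and stimulated with TSH at 1.5 ng/mL final. After 30 min at room temperature, cAMP was detected with cAMP-d2/anti-cAMP-cryptate (1 h) by fluorescence.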

[13] = biological target: Thyrotropin-releasing hormone receptor (Homo sapiens) (UniProt P34981); experiment: qHTS assay to identify small molecule antagonists of the thyrotropin-releasing hormone receptor (TRHR) signaling pathway (AID 1346877; active means well fitted inhibition curve with a large enough effect in the repeat runs, not every such curve was filed as active; further: series mostly up to about 51 µM)
Thyrotropin-releasing hormone receptor (Homo sapiens), sequence (P34981 whole entry, looked up): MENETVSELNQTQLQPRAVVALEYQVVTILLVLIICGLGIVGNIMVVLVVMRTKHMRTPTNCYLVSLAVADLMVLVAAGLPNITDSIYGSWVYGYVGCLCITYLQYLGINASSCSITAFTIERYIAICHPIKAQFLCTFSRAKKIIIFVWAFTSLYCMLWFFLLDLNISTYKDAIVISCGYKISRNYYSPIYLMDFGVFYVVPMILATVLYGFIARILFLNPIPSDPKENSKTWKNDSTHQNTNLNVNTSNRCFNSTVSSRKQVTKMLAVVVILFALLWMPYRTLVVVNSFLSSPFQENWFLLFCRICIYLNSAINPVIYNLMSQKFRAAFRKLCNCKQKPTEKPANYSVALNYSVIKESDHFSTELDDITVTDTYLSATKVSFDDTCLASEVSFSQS
How it was run: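 Overnight-plated (18 h, 37 °C) HEK293 cells expressing TRHR were dye-loaded 2 h, treated with compound, then stimulated with TRH at 1 nM final. Fluorescence intensity was captured every second for 3 min.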

[14] = biological target: Thyrotropin-releasing hormone receptor (Homo sapiens) (UniProt P34981); experiment: qHTS assay to identify small molecule agonists of the thyrotropin-releasing hormone receptor (TRHR) signaling pathway (AID 1346891; calls by dose curve; further: series mostly up to about 58 µM)
How it was run: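 Readout was intracellular calcium fluorescence in TRHR-Hek293 cells. Cells were incubated 18 h, dye-loaded 2 h at 37 °C, and treated with compound in agonist mode.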

[15] = biological target: Androgen receptor (Homo sapiens) (UniProt P10275); experiment: qHTS assay to identify small molecule agonists of the androgen receptor (AR) signaling pathway in the presence of an antagonist (AID 1259381; calls by dose curve; further: nearly all actives have a fitted effect of over 15% in size; further: potency means the concentration at half of the fitted maximal effect)
Androgen receptor (Homo sapiens), sequence (P10275 whole entry, looked up): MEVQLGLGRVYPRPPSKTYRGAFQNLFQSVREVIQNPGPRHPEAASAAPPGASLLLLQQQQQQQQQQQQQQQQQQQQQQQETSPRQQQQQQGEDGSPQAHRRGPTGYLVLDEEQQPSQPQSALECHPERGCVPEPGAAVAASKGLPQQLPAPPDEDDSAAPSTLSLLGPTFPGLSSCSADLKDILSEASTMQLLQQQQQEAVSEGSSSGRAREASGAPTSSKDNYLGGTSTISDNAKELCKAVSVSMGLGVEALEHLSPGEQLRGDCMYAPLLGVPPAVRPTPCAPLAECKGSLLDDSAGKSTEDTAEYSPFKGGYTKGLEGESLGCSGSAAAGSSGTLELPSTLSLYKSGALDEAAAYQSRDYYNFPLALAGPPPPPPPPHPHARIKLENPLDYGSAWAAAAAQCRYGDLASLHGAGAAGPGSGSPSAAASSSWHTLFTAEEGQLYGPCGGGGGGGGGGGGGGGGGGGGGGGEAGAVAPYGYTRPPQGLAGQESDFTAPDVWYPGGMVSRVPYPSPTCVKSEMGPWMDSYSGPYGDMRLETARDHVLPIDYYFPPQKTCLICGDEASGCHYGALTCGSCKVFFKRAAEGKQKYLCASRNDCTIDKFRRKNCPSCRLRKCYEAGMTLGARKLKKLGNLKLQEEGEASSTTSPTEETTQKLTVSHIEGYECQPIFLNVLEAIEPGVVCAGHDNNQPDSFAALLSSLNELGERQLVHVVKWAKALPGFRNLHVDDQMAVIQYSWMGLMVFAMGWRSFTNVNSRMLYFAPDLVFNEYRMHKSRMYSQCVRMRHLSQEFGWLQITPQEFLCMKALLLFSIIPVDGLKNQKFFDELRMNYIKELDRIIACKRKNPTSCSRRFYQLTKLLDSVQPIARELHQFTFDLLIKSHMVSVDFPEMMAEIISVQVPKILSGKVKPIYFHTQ
How it was run: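 Luminescent ONE-Glo read, 30min at room temperature, follows 16hr compound exposure (15 concentrations) of MDA-kb2 cells at 37C, 0% CO2, with nilutamide added at 3.0uM final.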

[16] = qHTS assay to identify small molecule agonists or antagonists of the thyroid stimulating hormone receptor (TSHR) signaling pathway - wild type cell line counter screen (AID 1259384; calls by dose curve)
How it was run: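 Wild-type HEK293 cells were plated 18 h at 37 C/5% CO2, pin-dosed with compound plus Ro20-1724 medium, held 30 min at room temperature, then given cAMP-d2 and anti-cAMP-cryptate; fluorescence was read after 1 h. Fifteen concentrations, triplicate.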

[17] = qHTS assay to identify small molecule antagonists of the progesterone receptor (PR) signaling pathway - cell viability counter screen (AID 1346798); further: nearly all actives have a fitted effect of over 50% in size; further: potency means the concentration at half of the fitted maximal effect
How it was run: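 In the same plates used for the beta-lactamase readout, cell viability of compound- and R5020-treated PR-UAS-bla HEK293T cells (16 hr, 37C) was assessed by CellTiter-Glo luminescence.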

[18] = qHTS assay to identify small molecule agonists of the progesterone receptor (PR) signaling pathway - cell viability counter screen (AID 1346799; calls by dose curve; further: nearly all actives have a fitted effect of over 45% in size; further: potency means the concentration at half of the fitted maximal effect)
How it was run: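 Multiplexed viability read: CellTiter-Glo luminescence, 30 min RT, following LiveBLAzer FRET measurement on PR-UAS-bla HEK293T cells exposed to compounds 16 hr.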

C[C@@H]1CC2=CC(=O)CC[C@@H]2[C@H]2CC[C@@]3(C)[C@@H](CC[C@]3(C)O)[C@@H]21
Potency [1]: inactive | Potency [2]: inactive | Potency [3]: inactive | Potency [4]: inactive | Potency [5]: 0.0017 µM (active) | Potency [6]: inactive | Potency [7]: inactive | Potency [8]: inactive | outcome [9]: inactive

COP(=S)(OC)Oc1ccc([N+](=O)[O-])c(C)c1
Potency [10]: inactive | Potency [1]: inactive | Potency [3]: inactive | Potency [11]: inactive | Potency [12]: inactive | Potency [6]: 6.11 µM (active) | Potency [7]: inactive | outcome [9]: inactive | Potency [13]: inactive | Potency [14]: inactive

O=S1OCC2C(CO1)C1(Cl)C(Cl)=C(Cl)C2(Cl)C1(Cl)Cl (configuration not stated)
Potency [1]: inactive | Potency [2]: 48.5 µM (active) | Potency [15]: inactive | Potency [11]: inactive | Potency [16]: inactive | Potency [12]: inactive | Potency [17]: 61.1 µM (active) | Potency [18]: 68.7 µM (active) | Potency [7]: inactive | Potency [8]: inactive | outcome [9]: inactive

O.O.O.O=C([O-])[C@H]([O-])[C@@H]([O-])C(=O)[O-].O=C([O-])[C@H]([O-])[C@@H]([O-])C(=O)[O-].[K+].[K+].[Sb+3].[Sb+3]
Potency [2]: inactive | Potency [3]: inactive | Potency [11]: inactive | Potency [5]: inactive | Potency [7]: inactive | Potency [8]: inactive | outcome [9]: inactive | Potency [13]: inactive | Potency [14]: inactive

C[N+]1(C)[C@@H]2CC[C@H]1CC(OC(=O)C(CO)c1ccccc1)C2 (some centres not stated)
Potency [10]: inactive | Potency [2]: inactive | Potency [3]: inactive | Potency [16]: inactive | Potency [12]: inactive | Potency [5]: inactive | Potency [6]: inactive | Potency [7]: inactive | Potency [8]: inactive | outcome [9]: inactive

N#Cc1c[nH]cc1-c1cccc2c1OC(F)(F)O2
Potency [2]: 21.7 µM (active) | Potency [11]: inactive | Potency [16]: inactive | Potency [12]: inactive | Potency [17]: inactive | Potency [7]: inactive | outcome [9]: inactive | Potency [13]: inactive | Potency [14]: inactive

CC#C[C@]1(O)CC[C@H]2[C@@H]3C[C@H](C)C4=CC(=O)CC[C@]4(C)[C@H]3CC[C@@]21C
Potency [1]: inactive | Potency [15]: 0.237 µM (active) | Potency [3]: inactive | Potency [11]: inactive | Potency [16]: inactive | Potency [12]: inactive | Potency [4]: inactive | Potency [6]: inactive | Potency [7]: inactive | Potency [8]: inactive | outcome [9]: inactive | Potency [14]: inactive

O=c1c2ccccc2c(=O)c2c1cc(Cl)c1[nH]c3c([nH]c12)c(Cl)cc1c(=O)c2ccccc2c(=O)c13
Potency [1]: inactive | Potency [2]: inactive | Potency [3]: inactive | Potency [11]: inactive | Potency [16]: inactive | Potency [12]: inactive | Potency [4]: inactive | Potency [5]: inactive | Potency [6]: inactive | Potency [17]: inactive | Potency [7]: inactive | Potency [8]: inactive | outcome [9]: inactive | Potency [13]: inactive | Potency [14]: inactive

CCCC[N+]1(C)CCCC1 (tested in a mixture with another compound)
Potency [1]: inactive | Potency [2]: inactive | Potency [3]: inactive | Potency [4]: inactive | Potency [5]: inactive | Potency [6]: inactive | Potency [17]: inactive | Potency [7]: inactive | outcome [9]: inactive

FC(F)C(F)(F)OCC(Cn1cncn1)c1ccc(Cl)cc1Cl (configuration not stated)
Potency [10]: inactive | Potency [2]: 60.8 µM (active) | Potency [16]: inactive | Potency [5]: inactive | Potency [6]: 19.2 µM (active) | Potency [8]: inactive | outcome [9]: inactive | Potency [14]: inactive

c1cc[n+]2c(c1)-c1cccc[n+]1CC2
Potency [1]: inactive | Potency [2]: inactive | Potency [3]: inactive | Potency [11]: inactive | Potency [12]: inactive | Potency [4]: 29.8 µM (active) | Potency [5]: inactive | Potency [6]: inactive | Potency [17]: inactive | Potency [18]: inactive | Potency [7]: inactive | Potency [8]: inactive | outcome [9]: inactive | Potency [13]: inactive | Potency [14]: inactive

Reference: PubChem BioAssay (Tox21)
